# Assay results taken from PubChem BioAssay (NCI).
# The panel holds about 79,000 compounds, 15% with a hit somewhere; the sample as a whole holds those more often. A number with no mark means an inactive call. Active and inactive are the calls of the source. Cut-off read from the data, not from the text of the source: active = growth inhibition above about 70%; inactive = the rest.
# Assays:
# [1] = NCI Yeast Anticancer Drug Screen. Data for the rad50 strain (AID 155);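 note: 0% = growth of vehicle-only cultures of the same strain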; conditions: S. cerevisiae rad50 strain growth inhibition; at 50.0 µM; stronger effect = higher value
# Summary of the method: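 DNA repair mutant yeast, compound exposure, growth read-out; inhibition is taken relative to vehicle.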
# [2] = NCI Yeast Anticancer Drug Screen. Data for the mec2-1 strain (AID 157); conditions: S. cerevisiae mec2-1 strain, at 50.0 µM, stronger effect = higher value
# Summary of the method: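 Cells of the genetically defined mec2-1 yeast strain are incubated with test compound. Inhibition of growth is calculated against vehicle-treated controls.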
# [3] = NCI Yeast Anticancer Drug Screen. Data for the sgs1 mgt1 strain (AID 161);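 note: 0% = growth of cultures given vehicle only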; conditions: S. cerevisiae sgs1 mgt1 strain, at 50.0 µM, stronger effect = higher value
# Summary of the method: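 Genetically altered yeast, compound exposure, growth inhibition relative to vehicle.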
# [4] = NCI Yeast Anticancer Drug Screen. Data for the cln2 rad14 strain (AID 165);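 note: 0% = growth equal to vehicle treated cultures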; conditions: S. cerevisiae cln2 rad14 strain, at 50.0 µM, stronger effect = higher value
# Summary of the method: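 The screen exposed genetically defined yeast (cln2 rad14) to test compounds and scored growth inhibition relative to vehicle-treated controls.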
# [5] = NCI Yeast Anticancer Drug Screen. Data for the bub3 strain (AID 167); conditions: S. cerevisiae bub3 mutant strain, at 50.0 µM, stronger effect = higher value
# Summary of the method: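 In this screen, a yeast mutant lacking normal mitotic checkpoint function is challenged with compound. Relative growth versus vehicle gives the inhibition value.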
# [6] = NCI Yeast Anticancer Drug Screen. Data for the mlh1 rad18 strain (AID 175); conditions: S. cerevisiae mlh1 rad18 strain growth inhibition; at 50.0 µM; stronger effect = higher value
# Summary of the method: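 Compound-treated yeast growth, normalised to vehicle controls. Strain bears defined DNA repair mutations.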
SMILES,growth inhibition [1],growth inhibition [2],growth inhibition [3],growth inhibition [4],growth inhibition [5],growth inhibition [6]
CCOC(=O)/C(C#N)=C/c1c[nH]c2ccccc12,19.6%,6.05%,3.5%,23.8%,19.3%,31.4%
O=C1OC(=O)C2C3CCC(O3)C12 (stereo not drawn),13.9%,7.4%,4.75%,-0.8%,-0.5%,-5%
CCC(=O)OCC(C)COC(=O)CC,9.55%,11.8%,4.1%,1.05%,-8.4%,-5.25%
O=C(OC1COC(OC(=O)c2ccc([N+](=O)[O-])cc2)C(OC(=O)c2ccc([N+](=O)[O-])cc2)C1OC(=O)c1ccc([N+](=O)[O-])cc1)c1ccc([N+](=O)[O-])cc1 (stereo not drawn),-6.15%,1.65%,-9.9%,-16.9%,-1.3%,4.3%
CCCNCC(O)COc1ccc2c3c(c(=O)oc2c1)CCC3 (stereo not drawn),1.15%,10.8%,-23.9%,-8.25%,-29.8%,-15.8%
O=[N+]([O-])c1nc(-[n+]2ccccc2)[n-]c1Br,4.65%,-1.05%,-1.9%,-49.9%,4.1%,8.8%
CN(Nc1ccnc(=O)[nH]1)c1ccccc1,-35.9%,-11.2%,-11%,-23.6%,-2.7%,8.8%
COC(=O)CCC(=O)CC(=O)C1=NS(=O)(=O)c2nc(S(N)(=O)=O)c(Cl)cc2N1,-5.3%,6.7%,-14.8%,-24.6%,-16.1%,-1.35%
CC(=O)N(CCc1ccccc1)C(C)(C#N)c1ccccc1 (stereo not drawn),-0.2%,4%,-30.9%,-22.4%,-12.2%,-29.4%
CCOc1ncnc2ccc(Cl)c(I)c12,12.2%,0.55%,24.6%,10.2%,35.9%,16.7%
O=c1ccn(Cc2ccccc2)c(=O)[nH]1,25.6%,-10.3%,4.35%,-29.4%,-3.95%,21.9%
COc1cc(O)c2c(c1)C(=O)C1=C(C2=O)[C@@H](C)OC(C)C1 (stereo partly drawn),-4.3%,10.2%,19.9%,11.1%,12.8%,19.8%
COc1ccc(/C(=N/N)c2ccccc2)cc1,3.6%,-40.5%,-23.6%,-42.4%,-18.8%,-2.15%
CC1=C(C)CP(=O)(c2ccccc2)C1,16.6%,-5.2%,-0.7%,-8.65%,-3.9%,-35.4%
CC12CCC/C(=N\NC(N)=S)C1C(=O)NC(=O)C2 (stereo not drawn),-6.8%,2.65%,-2.6%,33%,12.4%,7.15%
O=C(O)Cc1c(-c2ccc([N+](=O)[O-])cc2)c(=O)oc2cc(O)ccc12,28.4%,4.15%,9%,20.1%,41%,11.7%
OCCN(Cc1ccccc1)Cc1ncccc1O,9.35%,-27.1%,-11.4%,8.85%,-3.9%,5.7%
CC(C)Cc1c(N)nc(NCCCC(N)C(=O)O)[nH]c1=O (stereo not drawn),13.5%,-16.9%,-3.55%,13.1%,9.8%,11.8%
Cc1cc(N)ccc1N=Nc1ccc(S(=O)(=O)CCOS(=O)(=O)O)cc1,10.9%,-7.5%,-6.8%,-4.65%,-37.1%,-74.7%

SMILES,growth inhibition [1],growth inhibition [2],growth inhibition [3],growth inhibition [4],growth inhibition [5],growth inhibition [6]
O=c1[nH]c(=O)n(C2OC(CO)C(O)C2O)cc1OCc1ccccc1 (stereo not drawn),-31.8%,-19.8%,-22.8%,4.75%,-6.6%,-31.5%
N/N=C(/c1ccc(Cl)cc1)N1CCOCC1,15.4%,1.1%,3.8%,-8.6%,-18%,5.35%
C/C=C/C[P+](Cc1ccccc1)(c1ccccc1)c1ccccc1,59.6%,14.9%,26.2%,-32.1%,24.6%,14.3%
COc1ccc2cccc(C(=O)O)c2c1,1.3%,-10.3%,-6.5%,3.35%,-15.6%,-21.6%
CC(Oc1ccc([N+](=O)[O-])cc1)c1ccccc1 (stereo not drawn),-21.6%,-0.55%,-3.7%,-37.1%,-23.4%,1.4%
CCC1(O)C(=O)Nc2ccccc2C1=O (stereo not drawn),-3%,-22.8%,-17.3%,-13.6%,-23.1%,-5.85%
COC(=O)CCc1cc(=O)oc2ccc3cc(CC(=O)OC)oc3c12,5.75%,-7.65%,4.7%,-6.1%,-7.2%,2.15%
N#CC1=C(c2ccccc2)NNC(c2ccc(Cl)cc2)CC1=O (stereo not drawn),-18.1%,-1.45%,2.4%,6.8%,-22.6%,36.5%
CCCCCCCCCCCCCC(=O)OCCCC,-25.6%,-54.4%,-59.1%,-143%,-52%,-7.35%
CCCCCCC(=O)C/C(CCC(=O)N(Cc1ccccc1)Cc1ccccc1)=N\NC(N)=O,-6.65%,2.75%,-14.8%,3.75%,-6.65%,-20.8%
COCCC(=O)SCc1ccccc1,9.55%,-45.3%,-9.2%,-35.6%,-16.5%,1%
Cc1cc(OCCCC(=O)O)ccc1Cl,51.8%,30.7%,54.1%,34.9%,49.1%,52.1%
OCC1OC(O)C(N=Cc2ccc3c(c2)OCO3)C(O)C1O (stereo not drawn),13.7%,-14.6%,-14.2%,1.45%,-20.6%,-19.9%
CC(=O)NNc1nc(C)c(C(=O)NNC(=O)C(=O)Nc2ccc(Cl)cc2)s1,27%,-0.4%,16.5%,-63.2%,20%,22.9%
CSc1nc(=S)c2[nH]c(Cl)nc2[nH]1,-1.8%,0.4%,-6.9%,-15.2%,16.4%,0.25%
CCN(CC)C(=S)N=N/C(C)=C1/C=CC=CN1O,1.4%,0.4%,14.6%,13.6%,16.2%,74% (active)
C/C(=N\NS(=O)(=O)c1ccccc1)c1ccccc1,5.95%,3.4%,3.5%,28.6%,1.1%,20.5%
CN(C)CC(CN(C)C)C(=O)c1ccccc1,8.6%,19.6%,16.3%,-1%,-24.1%,-4.05%
CCCCCCCCCCCCCCCC(=O)NC(CCCCN)C(=O)NC(CCCCN)C(=O)OCC (stereo not drawn),77.9% (active),97% (active),68.9%,94.5% (active),47.4%,65.5%
